Source: PubChem BioAssay (Tox21)
Inconclusive results are not listed. Entries that show only a call come without a potency. The source made the active and inactive calls. Unless noted, the call rests on the fitted dose curve; in most records, active means well fitted curve in the direction sought with a large enough effect in the repeat runs; inconclusive means weak or mixed curves; inactive means no such curve, though single readings can be large; an effect the other way counts as inactive or inconclusive. Positions of bridges follow the written chain, without caps; N, C: chain ends. Non-standard residues stand in square brackets, D forms with d. Residues, ends and D or L forms follow the SMILES beside them. *: point of attachment. X1 = CC[C@@H](C)[C@@H](N)C1=N[C@H](C(=O)*)CS1; d(aIle) = CC[C@H](C)[C@@H](N)C(=O)O; dOrn = NCCC[C@@H](N)C(=O)O

Experiments:
[1] = qHTS assay to test for compound auto fluorescence at 535 nm (green) in HEK293 cells (AID 720680)
[2] = qHTS assay to test for compound auto fluorescence at 460 nm (blue) in HEK293 cell free culture (AID 720681)
Outline: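 Compounds were added to cell-free DMEM with 10% FBS and fluorescence read directly. The blue channel used 405 nm excitation and 460 nm emission, with triamterene as the reference fluorophore.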

[3] = qHTS assay to test for compound auto fluorescence at 535 nm (green) in HEK293 cell free culture (AID 720682)
Outline: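 Green-channel intensity (Ex/Em 485/535 nm) was recorded from compound-treated wells containing only DMEM with 10% FBS. Fluorescein provided the equivalency standard.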

[4] = qHTS assay to test for compound auto fluorescence at 590 nm (red) in HEK293 cell free culture (AID 720683)
Outline: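 Cell-free wells of DMEM with 10% FBS received compound, and intrinsic fluorescence was read at excitation/emission 540/590 nm. Values expressed as equivalence to Rose Bengal sodium.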

[5] = qHTS assay to test for compound auto fluorescence at 590 nm (red) in HepG2 cell free culture (AID 720684)
Outline: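 Auto fluorescence equivalency versus Rose Bengal sodium, red channel Ex/Em 540/590 nm; compounds in cell-free MEM/10% FBS; DMSO vehicle control.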

[6] = qHTS assay to test for compound auto fluorescence at 460 nm (blue) in HepG2 cell free culture (AID 720685)
Outline: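 Cell-free plates of MEM plus 10% FBS received 23 nL compound or DMSO vehicle; blue-channel (405/460 nm) intensity scored against triamterene as reference fluorophore.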

[7] = qHTS assay to test for compound auto fluorescence at 535 nm (green) in HepG2 cell free culture (AID 720686)
[8] = qHTS assay to test for compound auto fluorescence at 460 nm (blue) in HepG2 cells (AID 720687)
Outline: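 HepG2 cells in MEM with 10% FBS, attached overnight at 37 C, were exposed to compound or DMSO for 1 hr at 37 C, 5% CO2. Blue fluorescence was read at 405/460 nm, with triamterene as reference fluorophore.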

[9] = qHTS assay to identify small molecule antagonists of the glucocorticoid receptor (GR) signaling pathway - cell viability counter screen (AID 720693); further: nearly all actives have a fitted effect of over 55% in size
[10] = qHTS assay for identifying genotoxic compounds that show differential cytotoxicity against isogenic chicken DT40 cell lines with known DNA damage response pathways - wild type cell line (AID 743012); further: nearly all actives have a fitted effect of over 60% in size; further: potency means the concentration at half of the fitted maximal effect
Outline: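 Endpoint: CellTiter-Glo luminescence, 30 min RT. Cells: wild type DT40, 300/well. Exposure: compounds in DMSO, 40 h, 37 C/5% CO2, after ~0.5 h pre-incubation.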

[11] = qHTS assay for identifying genotoxic compounds that show differential cytotoxicity against isogenic chicken DT40 cell lines with known DNA damage response pathways - Rad54/Ku70 mutant cell line (AID 743015); further: nearly all actives have a fitted effect of over 60% in size; further: potency means the concentration at half of the fitted maximal effect
[12] = qHTS assay to identify small molecule antagonists of the androgen receptor (AR) signaling pathway - cell viability counter screen (AID 743033; further: nearly all actives have a fitted effect of over 45% in size; further: potency means the concentration at half of the fitted maximal effect)
[13] = qHTS assay to identify small molecule antagonists of the androgen receptor (AR) signaling pathway using the MDA cell line - cell viability counter screen (AID 743041; further: nearly all actives have a fitted effect of over 45% in size; further: potency means the concentration at half of the fitted maximal effect)
Outline: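 Compound exposure lasted 16 h at 37C in MDA-kb2 AR-luc cells stimulated with R1881. Protease-based CellTiter-Fluor reagent was applied for the final 30 min and fluorescence measured.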

[14] = biological target: Glucocorticoid receptor (Homo sapiens) (UniProt P04150); test: qHTS assay to identify small molecule agonists of the glucocorticoid receptor (GR) signaling pathway (AID 720691; active means well fitted activation curve with a large enough effect in the signal ratio in the repeat runs, not every such curve was filed as active; the % refers to the signal ratio); conditions: GR-bla HeLa, beta-lactamase reporter ratio, 18 h; activation: at 62.4 µM (top of the series)
Chain of Glucocorticoid receptor (Homo sapiens) (P04150 whole entry, looked up): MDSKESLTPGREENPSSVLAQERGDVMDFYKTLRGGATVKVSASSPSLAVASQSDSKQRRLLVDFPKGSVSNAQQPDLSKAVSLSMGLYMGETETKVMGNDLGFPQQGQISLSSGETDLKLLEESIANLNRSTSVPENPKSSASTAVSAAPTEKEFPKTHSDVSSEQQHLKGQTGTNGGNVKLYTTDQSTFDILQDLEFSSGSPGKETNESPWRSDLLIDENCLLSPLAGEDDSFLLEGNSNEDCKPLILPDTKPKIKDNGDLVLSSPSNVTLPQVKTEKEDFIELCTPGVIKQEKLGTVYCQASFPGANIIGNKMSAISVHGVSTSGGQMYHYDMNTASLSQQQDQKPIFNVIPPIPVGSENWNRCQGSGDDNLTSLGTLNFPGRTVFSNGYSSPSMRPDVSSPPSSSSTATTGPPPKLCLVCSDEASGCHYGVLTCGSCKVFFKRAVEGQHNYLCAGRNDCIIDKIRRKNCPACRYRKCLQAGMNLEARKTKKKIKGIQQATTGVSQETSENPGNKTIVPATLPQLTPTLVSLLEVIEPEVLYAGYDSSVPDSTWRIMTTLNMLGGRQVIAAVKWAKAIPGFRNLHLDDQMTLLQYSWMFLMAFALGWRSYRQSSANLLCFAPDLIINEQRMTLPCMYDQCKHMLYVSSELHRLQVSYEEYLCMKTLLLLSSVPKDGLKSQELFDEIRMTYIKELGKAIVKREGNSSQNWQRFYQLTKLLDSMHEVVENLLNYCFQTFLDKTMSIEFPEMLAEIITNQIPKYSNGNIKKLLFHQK
Outline: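 Measures GR pathway activation through a GRE-beta-lactamase reporter stably integrated in HeLa cells, with 18 h compound treatment at 37 C and fluorescence detection using a FRET substrate.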

[15] = biological target: Glucocorticoid receptor (Homo sapiens) (UniProt P04150); test: qHTS assay to identify small molecule antagonists of the glucocorticoid receptor (GR) signaling pathway (AID 720692; active means well fitted inhibition curve with a large enough effect in the signal ratio in the repeat runs, not every such curve was filed as active; the % refers to the signal ratio)
Outline: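 Tox21 10K library screened in concentration-response for blockade of dexamethasone (5 nM final)-induced GRE-bla reporter activity in HeLa cells; 18 h treatment, fluorescence read.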

[16] = qHTS assay for identifying genotoxic compounds that show differential cytotoxicity against isogenic chicken DT40 cell lines with known DNA damage response pathways - Rev3 mutant cell line (AID 743014); further: nearly all actives have a fitted effect of over 55% in size; further: potency means the concentration at half of the fitted maximal effect
[17] = biological target: Androgen receptor (Homo sapiens) (UniProt P10275); test: qHTS assay to identify small molecule antagonists of the androgen receptor (AR) signaling pathway (AID 743035; active means well fitted inhibition curve with a large enough effect in the signal ratio in the repeat runs, not every such curve was filed as active; the % refers to the signal ratio; further: potency means the concentration at half of the fitted maximal effect)
Chain of Androgen receptor (Homo sapiens) (P10275 whole entry, looked up): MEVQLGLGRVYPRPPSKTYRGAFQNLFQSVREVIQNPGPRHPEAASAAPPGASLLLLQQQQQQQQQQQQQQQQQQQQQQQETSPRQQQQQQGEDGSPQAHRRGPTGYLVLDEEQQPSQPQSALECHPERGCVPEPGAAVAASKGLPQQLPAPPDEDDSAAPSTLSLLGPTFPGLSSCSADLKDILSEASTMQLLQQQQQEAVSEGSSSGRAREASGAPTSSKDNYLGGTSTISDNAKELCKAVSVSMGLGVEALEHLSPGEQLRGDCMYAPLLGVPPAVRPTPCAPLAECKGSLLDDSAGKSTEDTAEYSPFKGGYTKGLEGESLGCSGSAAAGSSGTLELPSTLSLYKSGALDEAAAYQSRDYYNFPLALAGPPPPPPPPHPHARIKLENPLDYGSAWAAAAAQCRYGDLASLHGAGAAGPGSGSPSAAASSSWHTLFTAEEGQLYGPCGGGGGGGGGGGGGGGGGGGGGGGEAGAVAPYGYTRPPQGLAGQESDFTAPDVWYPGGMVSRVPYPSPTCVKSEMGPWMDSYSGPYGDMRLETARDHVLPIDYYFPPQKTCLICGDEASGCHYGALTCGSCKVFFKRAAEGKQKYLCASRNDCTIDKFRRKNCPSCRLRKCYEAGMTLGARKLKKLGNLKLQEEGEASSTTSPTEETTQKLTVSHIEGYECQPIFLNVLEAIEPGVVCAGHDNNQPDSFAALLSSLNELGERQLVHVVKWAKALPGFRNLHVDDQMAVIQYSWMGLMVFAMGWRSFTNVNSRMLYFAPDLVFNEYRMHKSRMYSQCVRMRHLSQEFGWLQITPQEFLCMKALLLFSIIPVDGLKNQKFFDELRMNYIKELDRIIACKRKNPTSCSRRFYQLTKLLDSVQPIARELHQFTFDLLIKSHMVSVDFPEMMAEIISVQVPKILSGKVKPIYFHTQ
Outline: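 R1881 agonist challenge of a HEK293 UAS-beta-lactamase AR reporter line in the presence of compound (16 h, 37C); signal taken as FRET fluorescence after 2 h with LiveBLAzer B/G substrate at room temperature.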

[18] = biological target: Androgen receptor (Homo sapiens) (UniProt P10275); test: qHTS assay to identify small molecule agonists of the androgen receptor (AR) signaling pathway using the MDA cell line (AID 743040; further: nearly all actives have a fitted effect of over 20% in size)
Outline: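 Testing was done with the MDA-kb2 AR-luc line, a human breast carcinoma stably transfected with MMTV-luciferase containing AR and GR response elements. Cells were exposed 16 h at 37C before ONE-Glo luminescence detection.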

[19] = biological target: Androgen receptor (Homo sapiens) (UniProt P10275); test: qHTS assay to identify small molecule antagonists of the androgen receptor (AR) signaling pathway using the MDA cell line (AID 743042; further: nearly all actives have a fitted effect of over 55% in size; further: potency means the concentration at half of the fitted maximal effect)
Outline: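 MDA-kb2 breast carcinoma cells carrying MMTV-luciferase (AR/GR responsive) were co-treated with compounds and the agonist R1881 for 16 h at 37C. Inhibition read as ONE-Glo luminescence; CellTiter-Fluor fluorescence measured in parallel for cytotoxicity.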

SMILES | outcome [1] | Potency [2] | outcome [3] | outcome [4] | outcome [5] | Potency [6] | Potency [7] | Potency [8] | Potency [9] | Potency [10] | Potency [11] | Potency [12] | Potency [13] | Potency [14] | Potency [15] | Potency [16] | Potency [17] | Potency [18] | Potency [19]
N#Cc1c(N(CC(=O)O)CC(=O)O)sc(C(=O)O)c1CC(=O)O | inactive | inactive | inactive | inactive | inactive | inactive | inactive | inactive | inactive | inactive | inactive | inactive | inactive | – | – | – | – | – | –
Cc1onc(-c2c(F)cccc2Cl)c1C(=O)N[C@@H]1C(=O)N2[C@@H]1SC(C)(C)[C@@H]2C(=O)O | inactive | inactive | inactive | inactive | inactive | inactive | inactive | – | inactive | inactive | inactive | inactive | – | inactive | inactive | inactive | – | – | –
Cc1cc(F)ccc1-c1cc(N2CC[C@@H](O)[C@H]2CO)ncc1N(C)C(=O)C(C)(C)c1cc(C(F)(F)F)cc(C(F)(F)F)c1 | inactive | inactive | inactive | inactive | inactive | inactive | inactive | inactive | – | 12 µM (active) | 10.7 µM (active) | 30.4 µM (active) | – | – | – | 8.5 µM (active) | 15.3 µM (active) | inactive | 33.8 µM (active)
CN1CCN(c2ccccc2/C=C2\SCCN(c3ccc(Cl)c(Cl)c3)C2=O)CC1 | inactive | inactive | inactive | inactive | inactive | inactive | inactive | inactive | – | 4.33 µM (active) | 5.45 µM (active) | – | – | – | – | 2.73 µM (active) | – | – | –
C[C@H](NCCc1ccc(O)cc1)[C@H](O)c1ccc(O)cc1 | inactive | inactive | inactive | inactive | inactive | inactive | inactive | – | inactive | inactive | inactive | inactive | – | inactive | inactive | inactive | – | – | –
CC[C@@H](C)[C@@H](N)C1=N[C@H](C(=O)N[C@@H](CC(C)C)C(=O)N[C@@H](CCC(=O)O)C(=O)N[C@@H](C(=O)N[C@@H]2CCCCNC(=O)[C@@H](CC(N)=O)NC(=O)[C@@H](CC(=O)O)NC(=O)[C@@H](Cc3cnc[nH]3)NC(=O)[C@@H](Cc3ccccc3)NC(=O)[C@@H]([C@H](C)CC)NC(=O)[C@@H](CCCN)NC2=O)[C@@H](C)CC)CS1 (X1-LE[d(aIle)][dK][dOrn][dI][dF][dH][dD][dN]; lactam 4-C) | inactive | inactive | inactive | inactive | inactive | inactive | inactive | inactive | – | inactive | inactive | inactive | inactive | – | – | inactive | – | – | –
CCCCCCCCOC(=O)c1cc(O)c(O)c(O)c1 | inactive | inactive | inactive | inactive | inactive | inactive | inactive | inactive | – | 0.545 µM (active) | 0.611 µM (active) | – | 48.6 µM (active) | – | – | 1.37 µM (active) | – | – | –
CC(Cc1ccc(O)c(O)c1)C(C)Cc1ccc(O)c(O)c1 (stereo unspecified) | inactive | inactive | inactive | inactive | inactive | inactive | inactive | inactive | – | 13.7 µM (active) | 15.4 µM (active) | inactive | inactive | – | – | 30.6 µM (active) | – | – | –
CC1(C)S[C@@H]2[C@H](NC(=O)[C@@H](NC(=O)N3CCNC3=O)c3ccccc3)C(=O)N2[C@H]1C(=O)O | inactive | inactive | inactive | inactive | inactive | inactive | inactive | – | – | inactive | inactive | inactive | inactive | inactive | inactive | inactive | – | – | –
O=C(Nc1ccccc1)c1cc(Cl)ccc1O | inactive | inactive | inactive | inactive | inactive | inactive | inactive | – | – | 13.7 µM (active) | 9.69 µM (active) | 11 µM (active) | – | inactive | – | 9.69 µM (active) | – | – | –
O=C(O)c1cc2cc(Cc3cccnc3)ccc2o1 | inactive | inactive | inactive | inactive | inactive | inactive | inactive | – | inactive | inactive | inactive | inactive | inactive | inactive | inactive | inactive | – | – | –
CC(C)[N+]1(C)[C@@H]2CC[C@H]1CC(OC(=O)C(CO)c1ccccc1)C2 (stereo partly specified) | inactive | inactive | inactive | inactive | inactive | inactive | inactive | – | inactive | – | – | inactive | inactive | inactive | – | – | – | – | –
CC(C)CCC[C@@H](C)[C@H]1CC[C@H]2[C@@H]3CC=C4C[C@@H](O)CC[C@]4(C)[C@H]3CC[C@]12C | inactive | inactive | inactive | inactive | inactive | inactive | inactive | – | inactive | inactive | inactive | inactive | inactive | inactive | inactive | inactive | – | – | –
CO/N=C(\C(=O)N[C@@H]1C(=O)N2C(C(=O)O)=C(C[N+]3(C)CCCC3)CS[C@H]12)c1csc(N)n1 | inactive | inactive | inactive | inactive | inactive | inactive | – | inactive | inactive | inactive | inactive | inactive | inactive | inactive | inactive | inactive | inactive | inactive | inactive
O=C(O)c1cc(O)c2c(c1)[C@H]([C@H]1c3cc(C(=O)O)cc(O)c3C(=O)c3c(O[C@@H]4O[C@H](CO)[C@@H](O)[C@H](O)[C@H]4O)cccc31)c1cccc(O[C@@H]3O[C@H](CO)[C@@H](O)[C@H](O)[C@H]3O)c1C2=O | inactive | inactive | inactive | inactive | inactive | inactive | inactive | – | inactive | inactive | inactive | – | inactive | inactive | inactive | inactive | – | – | –
C[S+](C)CCC(N)C(=O)O (stereo unspecified) | inactive | inactive | inactive | inactive | inactive | inactive | inactive | – | – | inactive | inactive | inactive | – | inactive | inactive | – | – | – | –
